Experimental findings from PubChem BioAssay AID2283112 (EPA ToxCast) are described below.

Inconclusive results are not listed. The source made the active and inactive calls. The calls were made as follows: active = hit-call score of the fitted dose curve at least 0.9, where 1 is the maximum; inconclusive = response in the unintended direction; inactive = score below 0.9.

In the assay the target is rat CYP1A1, Cyp1a1 (gene 24296) (UniProt P00185). As to the kind of experiment: NVS_ADME_rCYP1A1: NovaScreen (NVS) CYP450-related Enzyme Activity (ADME) Assay for rat CYP1A1. The method, then: NVS_ADME_rCYP1A1 is a biochemical, single-readout assay that uses extracted gene-proteins from baculovirus-insect cells in a cell-free assay. Measurements were taken 1 hour after chemical dosing in a 96-well plate.NVS_ADME_rCYP1A1 is one of one assay component(s) measured or calculated from the NVS_ADME_rCYP1A1 assay. It is designed to make measurements of enzyme activity, a form of enzyme reporter, as detected with fluorescence intensity signals by Fluorescence technology.Data from the assay component NVS_ADME_rCYP1A1 was analyzed into 1 assay endpoint. This assay endpoint, NVS_ADME_rCYP1A1, was analyzed in the positive analysis fitting direction relative to Acetonitrile as the negative control and baseline of activity. Using a type of enzyme reporter, loss-of-signal activity can be used to understand changes in the enzymatic activity as they relate to the gene Cyp1a1. Furthermore, this assay endpoint can be referred to as a primary readout, because this assay has produced multiple assay endpoints where this one serves a enzymatic activity function. To generalize the intended target to other relatable targets, this assay endpoint is annotated to the cyp intended target family, where the subfamily is xenobiotic metabolism. […]
Chain of rat CYP1A1, Cyp1a1 (gene 24296) (P00185 whole entry, looked up): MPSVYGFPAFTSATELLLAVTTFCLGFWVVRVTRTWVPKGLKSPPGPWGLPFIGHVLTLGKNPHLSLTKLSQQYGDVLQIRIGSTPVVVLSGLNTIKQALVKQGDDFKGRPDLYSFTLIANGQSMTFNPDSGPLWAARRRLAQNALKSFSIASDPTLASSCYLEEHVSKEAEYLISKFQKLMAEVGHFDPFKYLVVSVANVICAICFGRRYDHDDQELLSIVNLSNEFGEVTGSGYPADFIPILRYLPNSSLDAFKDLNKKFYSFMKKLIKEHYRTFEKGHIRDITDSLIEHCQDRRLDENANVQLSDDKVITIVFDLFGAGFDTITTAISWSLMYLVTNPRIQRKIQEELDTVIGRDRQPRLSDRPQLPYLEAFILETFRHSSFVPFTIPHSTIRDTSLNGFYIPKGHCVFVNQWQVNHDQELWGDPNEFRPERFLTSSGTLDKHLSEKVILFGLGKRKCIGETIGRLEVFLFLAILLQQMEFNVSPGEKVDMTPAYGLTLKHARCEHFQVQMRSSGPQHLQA

By AC50 is commonly meant the concentration at which the activity in the assay is half-maximal. As to `C=CCOC(Cn1ccnc1)c1ccc(Cl)cc1Cl` (stereo unspecified), the half-maximal activity concentration (AC50) is 7.73 µM (active).
